# In the library only some 4% were active in any assay of this set; here they are far more common.
# TROY NFkB inh – inhibitors of TROY-dependent NF-kB signaling; actives 0.98% (n = 360,000); inhibition, % at 10 µM; Q293 LMP1-TROYcd NF-kB luciferase reporter, 4 h;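 active = compounds whose plate-normalised and pattern-corrected inhibition of the luciferase reporter signal at the single screening dose is 50% or more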
# KKLEB tox – reduces viability of KKLEB cystic fibrosis airway cells; AID 602141; actives 0.36% (n = 360,000); KKLEB CF airway cells viability, ATPlite luminescence, overnight; stronger effect = lower value; cells stimulated with P. aeruginosa culture filtrate; activity change (cytotoxicity), % at 5 µM;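 active = corrected activity change at or below -50% at 5 µM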
# HIF-2a inh – HIF-2a inhibition. 786-0 RCC cells HIF-2a reporter, luciferase luminescence, overnight. inhibition, % at 18.8 µM. actives 0.72% (n = 360,000);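 active = inhibition of the luminescence signal of 40% or more relative to plate controls, in a single-dose primary screen at 18.75 µM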
# Peg3 promoter – reduces Peg3 promoter-driven luciferase expression in HeLa; HeLa PEG-Prom luciferase reporter, luminescence, overnight; inhibition, % at 20 µM; actives 1.7% (n = 360,000); AID 588405;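 active = inhibition of at least 50% at 20 µM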
# CF NFkB block – blocks PAF-induced NF-kB reporter in cystic fibrosis cells. KKLEB NF-kB-GFP reporter, GFP fluorescence overnight. inhibition, % at 5 µM. actives 0.86% (n = 360,000). AID 588850;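 active = at least 50% inhibition at 5 µM, scaled per plate between neutral and stimulator controls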;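 also: PAF is a Pseudomonas aeruginosa culture filtrate used as stimulus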
# TWEAK-Fn14 inh – blocks TWEAK-Fn14 interaction in a reporter cell assay; AID 1159606; actives 2% (n = 360,000); inhibition, % at 10 µM; TWEAK-stimulated Fn14 reporter cells, luciferase luminescence, 8 h; in the data active = inhibition above about 50%
# Numbers stand for hits; – = inactive; · = no result given.
SMILES,TROY NFkB inh,KKLEB tox,HIF-2a inh,Peg3 promoter,CF NFkB block,TWEAK-Fn14 inh
C#CCOCCOCCOCCNc1nc(N2CCN(C(=O)CCCCCCCCCCNC(=O)[C@H](CCCCN)n3cc(CCO)nn3)CC2)nc(N2CCN(C(=O)CCCCCCCCCCNC(=O)[C@H](CCCN=C(N)N)n3cc(C[C@@H](C)CC)nn3)CC2)n1,–,–,–,–,–,–
CC(=O)Nc1ccccc1N(CC(O)Cn1c2ccccc2c2ccccc21)S(=O)(=O)c1ccc(C)cc1 (stereo not given),–,–,–,–,–,53
CN(C(=O)CN1C(=O)S/C(=C\c2ccccc2Cl)C1=O)C1CCS(=O)(=O)C1 (stereo not given),–,–,–,–,–,58
CCN1C(=O)/C(=C/C=C2/SCCN2C)SC1=S,–,–,–,–,–,67.8
Cc1cccc(C(O)C(O)c2cccc(C)n2)n1 (stereo not given),–,–,–,–,–,–
O=C(Cn1nnc(-c2ccccc2NC(=O)c2ccccc2)n1)Nc1ccc2c(c1)OCCO2,–,-54,–,–,–,–
Oc1cccc2c(NC(=S)Nc3ccc(OC(F)F)cc3)cccc12,–,–,–,–,–,91
COc1cc2c3nnc(-c4ccc(F)cc4)c-3cn(Cc3ccc(F)cc3)c2cc1OC,–,–,–,98,–,–
Cc1ccc(CNC(=O)CC(C)S(=O)(=O)c2ccc3c(c2)NC(=O)C(C)S3)cc1 (stereo not given),–,–,–,–,–,–
O=[N+]([O-])c1ccc(-c2cnc(SC(c3ccccc3)c3ccccc3)[nH]2)cc1,62,–,–,53,–,79
O=C(Cc1cccs1)N1CCN=C1SCc1cccc(F)c1,–,–,–,–,–,81
CN(C)S(=O)(=O)c1ccc(/C(O)=C2/C(=O)C(=O)N(CCCN3CCOCC3)C2c2ccncc2)cc1 (stereo not given),–,–,–,–,–,–
CCc1nc2ccc(C(=O)NCCc3ccccn3)cn2c1N(CC)Cc1cccc(Br)c1,–,–,–,–,–,–
CCc1cc(C(=O)N2CCN(c3ncc(C(F)(F)F)cc3Cl)CC2)sc1C,–,–,–,–,–,55.6
O=C(CSC(=S)N1CCCCC1)c1ccccc1,50,–,–,–,–,72
Cc1ccc(NC(=S)N/N=C/c2c(Cl)cccc2Cl)c(C)c1,–,–,–,–,50,–
O=C(COC(=O)c1sc2ccccc2c1Cl)NCC1CCCCC1,–,–,–,59,–,–
COc1cc2cc3c(N)c(C(=O)Nc4sc(C)c(C)c4C#N)sc3nc2cc1OC,–,-100,–,–,89,–
O=C(CN1C(=O)CSc2ccc(S(=O)(=O)N3CCOCC3)cc21)NCCc1ccccc1,–,–,–,–,–,97
O=C(Nc1nccs1)c1sc2cc(Cl)ccc2c1Cl,–,–,–,–,–,101.5
COc1ccc(O)c(C=Nc2cc(NC(C)=O)c(Cl)cc2Cl)c1,–,–,–,–,–,–
OC1COCOC1C(O)C1OCOCC1O (stereo not given),–,–,–,–,–,–
COc1ccc(C[C@H]2CN3C(=NC[C@H]3Cc3ccccc3)N2CCNC(=O)c2ccc(C)c(Br)c2)cc1,–,–,–,95,–,–
Nc1nonc1-n1nnc(C(=O)N/N=C/c2ccccc2)c1CN1CCc2ccccc21,–,–,–,–,–,–
O=c1c2c(nc3cc(-c4cccc(F)c4)[nH]n13)CCC2,–,–,–,–,–,–
SMILES,TROY NFkB inh,KKLEB tox,HIF-2a inh,Peg3 promoter,CF NFkB block,TWEAK-Fn14 inh
O=c1cc(Nc2ccc3c(c2)OCCO3)[nH]c(=O)n1-c1ccc(Cl)cc1,64,–,–,–,–,72
COc1cccc(-c2cc(NC=O)c3ncc(-c4ccc(OC)c(OC)c4)n3c2)c1,–,–,–,–,–,–
Cc1ccc(S(=O)(=O)NCc2ccc(C(=O)NCCc3ccc(S(N)(=O)=O)cc3)cc2)cc1,–,–,–,–,–,–
O=C(NN=C(c1ccccc1)c1ccccn1)c1ccccc1,–,–,–,–,–,–
COc1ccc2cc3cc(C(=O)N4CCCCCC4)oc3nc2c1,–,–,–,–,–,54
O=C(NCC(c1ccco1)N1CCCC1)c1ccccc1F (stereo not given),56.8,–,–,–,–,53.3
CCN(CC(=O)Nc1c(F)cccc1F)C(=O)C1Cc2ccccc2CN1S(=O)(=O)CC (stereo not given),–,–,–,–,–,–
CCc1nc2ccc(C(=O)Nc3ccc(NC(C)=O)cc3)cn2c1N(CCC(C)C)CCN(C)C,–,–,–,–,–,–
COc1ccccc1C(NC(C)=O)c1cc(Cl)c2cccnc2c1O (stereo not given),–,–,–,–,–,–
COc1ccc(-c2oc(NC(=O)CCl)c(C#N)c2-c2ccc(OC)cc2)cc1,–,–,–,102,–,–
CCOC(=O)c1c(-c2ccccc2Cl)csc1NC(=O)CSc1nc(C)cc(=O)[nH]1,59,–,–,–,–,–
Cc1ccsc1/C=C/c1ccc2ccccc2n1,–,–,–,–,–,51.9
Fc1ccc(CSc2nncn2NCc2ccccc2)cc1,–,–,–,–,–,77
O=C(CCCN1C(=O)/C(=C\c2cccs2)SC1=S)Nc1cc([N+](=O)[O-])ccc1O,–,–,–,–,53.0,–
COC(=O)C[C@H]1C=C[C@H](NC(=O)c2ccccn2)[C@@H](CO)O1,·,·,–,·,·,·
CC(O)(c1ccc(F)c(F)c1)c1nc(-c2cccc3cccnc23)cs1 (stereo not given),–,–,–,–,–,–
COc1ccc(-c2cc(NC(C)=O)c3ncc(-c4cccc(C(C)=O)c4)n3c2)cc1OC,62,–,–,–,–,–
CCOC(=O)c1cccc2c1-c1ccccc1/C2=N/O,50,–,–,–,86,86
CN(C)S(=O)(=O)c1ccc(C(=O)NCCOc2ccccc2)cc1,–,–,–,–,–,–
O=C(Nc1nc(-c2ccc(Cl)cc2)cs1)c1cccnc1,–,–,–,–,–,–
CN(C)CCCNc1ncnc2c1cnn2Cc1ccccc1Cl,–,–,–,–,–,–
COc1ccccc1NC(=O)Nc1nc(C(N)Cc2ccc(Cl)cc2)cs1 (stereo not given),–,–,–,106,–,–
CC(C)c1nnc(NC(=O)c2sc3ccccc3c2Cl)s1,–,–,–,–,–,–
CCOC(=O)c1cc(C)sc1NC(=O)C(c1ccccc1)c1ccccc1,–,–,–,–,–,–
CNC(=S)SCCOc1ccccc1,–,–,–,–,–,–
CCN(CC)c1ccc(C(=O)NC(=S)Nc2cc(S(=O)(=O)N3CCOCC3)ccc2-n2cncn2)cc1,–,-71,–,–,–,–
CCc1ccc(N2CC(C(=O)Nc3ccc4c(c3)OCCO4)CC2=O)cc1 (stereo not given),55,–,–,–,–,51
CC(=O)Nc1ccc(-c2ccnc3c2CC(C(=O)NCC2CC2)O3)cc1 (stereo not given),–,–,–,–,–,–
CC12CCC(=O)C=C1CCC1C3CC(O)C(O)(C(=O)CO)C3(C)CC(O)C12F (stereo not given),–,–,–,–,78.4,–
